Assay results published in PubChem BioAssay AID743395 (Broad Institute, 2014).
The whole screen tested about 1,200 compounds, of which about 480 (40%) were called active. The set was probably picked from earlier hits. Not all results are given here. Results with a measured potency or affinity are listed apart. Values without a mark were called inactive. No rule for the calls is given here.

Experiment: viability loss in human hepatoma cells – cell-based, CellTiter-Glo luminescence, cherry-pick, set 2, cytotoxicity control, dose response (AID 743395);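 also: 0% = neutral control wells and -100% = positive control wells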
Conditions: HepG2 viability, CellTiter-Glo ATP luminescence, 72 h; series mostly up to 26 µM; activity change, negative = cytotoxicity: at the top concentration

Structure (SMILES) | activity change, negative = cytotoxicity
Cc1cccc(C(=O)N(Cc2ccco2)c2c(N)n(Cc3ccccc3)c(=O)[nH]c2=O)c1 | -0.07%
COc1ccccc1N(C)S(=O)(=O)c1ccc(C(=O)Nc2nccs2)cc1 | -9.42%
CC1CN(S(=O)(=O)c2ccc(C(=O)Nc3ccccc3F)cc2)CC(C)O1 (centres undefined) | -17.4%
c1ccc(-c2csc(NC3=NCCCCC3)n2)cc1 | -1.28%
CCOc1cc(OCC)c(C(C)=O)cc1OCC | 4.37%
CCn1c(SCC(=O)N/N=C/c2ccc(O)c(OC)c2)nc2ccccc21 | 0.421%
COc1cccc2c1C(=O)C=C(C)C2=O | -10.7%
Cc1ccc(NC(=O)c2ccc(Cl)c(S(=O)(=O)Nc3c(C)n(C)n(-c4ccccc4)c3=O)c2)cc1Cl | 0.196%
O=c1[nH]c(CN2CCN(c3ccc(O)cc3)CC2)nc2scc(-c3ccc(Cl)cc3)c12 | -28.1%
CCOC(=O)N1CCN(C(=O)C2CCC(=O)N(CCCN3CCCC3=O)C2)CC1 (centres undefined) | 4.66%
COc1ccccc1NS(=O)(=O)c1ccc(C)c(C(=O)Nc2cc(C)on2)c1 | -9.34%
COc1ccc(Cl)cc1C(=O)NNC(=O)CCNS(=O)(=O)c1ccccc1 | -24.7%
COC(=O)c1ccc(CS(=O)(=O)c2ccc(F)cc2)o1 | 14.9%
Nc1[nH]nc2ncc3cc4ccccc4nc3c12 | -30.7%
Clc1cccc(-c2ccc(C=Nc3ccc(N4CCOCC4)cc3)o2)c1Cl | -1.34%
O=C(CN1CCOc2ccccc21)NCc1ccc(Cl)cc1 | -14.9%
COC(=O)COc1cccc2c(=O)n(CC(=O)NCc3ccccc3)ccc12 | 1.47%
O=C(N/N=C/c1cccs1)c1cccc(NC(=O)c2ccccc2Cl)c1 | -0.464%
O=C(c1ccc(S(=O)(=O)NCC2CCCO2)cc1)N1CCN(c2cccc(Cl)c2)CC1 (centres undefined) | -9.2%
O=C(CSc1nc2nn(-c3ccccc3)c(=O)c-2c2n1CCCCC2)Nc1ccc(OC(F)F)cc1 | -13.5%
COc1cc(OC)c2c(-c3cccc(-c4ccc(OC)c(OC)c4)c3)cc(=O)oc2c1 | 15.8%
Cc1ccc(-c2cccc(-c3cc(=O)oc4ccc(C(C)(C)C)cc34)c2)cc1 | -10.4%
COc1cc(OC)c2c(-c3cccc(-c4ccc(OC)c(F)c4)c3)cc(=O)oc2c1 | -19.6%
COc1ccc(-c2c(C)cc3oc(=O)cc(-c4ccccc4)c3c2C)cc1OC | -4.38%
CN1C(=O)c2cccc3c(N)ccc(c23)C1=O | -20.1%

Structure (SMILES) | activity change, negative = cytotoxicity
CC1Cc2nc(SCC(=O)N3CCOCC3)n(-c3ccccc3)c(=O)c2S1 (centres undefined) | -24%
COc1cc(/C=C(\CC(=O)O)c2nc3ccccc3s2)ccc1OCC(=O)Nc1ccccc1F | -10.9%
CC(=O)Nc1ccc(-c2csc(NC(=O)CN3C(=O)NC4(CCCC4)C3=O)n2)cc1 | 1.18%
CC(C)(C)c1ccccc1NC(=O)CN1C(=O)NC2(CCCCCC2)C1=O | -9.96%
O=C(NC1CCN(Cc2ccccc2)CC1)c1cc(S(=O)(=O)N2CCOCC2)ccc1Cl | -4.42%
Cn1c(CC(=O)NN)c(Sc2ccccc2)c2ccccc21 | 0.473%
COc1cc(/C=C(\C#N)C(=O)c2c[nH]c3ccccc23)cc(OC)c1O | 12.3%
CCCOc1cc(N(CC)CC)ccc1/C=C(/C#N)c1nc2ccc(C)cc2[nH]1 | -7.43%
O=C(Nc1ccn(CCCNC2CCN(Cc3ccccc3)CC2)c(=O)n1)OCc1ccccc1 | -10.9%
Clc1ccc(N(CC2CO2)CC2CO2)cc1 (centres undefined) | -9.93%
CC1=C(C(=O)N(C)C)CC(CC(=O)NCc2cccc3ccccc23)C(=O)N1CCCN1CCCC1=O (centres undefined) | -1.91%
Cc1cccc(NC(=O)CN2CCN(C(=O)CN3C(=O)NC4(CC(C)CC(C)(C)C4)C3=O)CC2)c1C (centres undefined) | -20.4%
COc1ccc(S(=O)(=O)N2CC[C@@H]3[C@@H](CO)N(C)c4ccc(-c5ccc(F)cc5)cc4[C@@H]32)cc1 | 10.9%
COc1ccc2c(c1)C(O)C(CO)C(C(=O)O)C2 (centres undefined) | -0.564%
CCOc1ccc2c(c1)C(C)=CC(C)(C)N2S(=O)(=O)c1ccc(F)cc1 | -15.7%
O=C(Cc1ccccn1)NCC[C@H]1CC[C@H](NC(=O)Nc2ccc(C(F)(F)F)cc2)[C@H](CO)O1 | 4.87%
Fc1ccc2nc(C3CCN(Cc4nc(CC5CC5)no4)CC3)[nH]c2c1 | -1.48%
N#C/C(=C(/O)c1ccc(Br)s1)c1nc2ccccc2[nH]1 | -19.7%
Cc1cc2oc(C(=O)NCCc3ccc(S(N)(=O)=O)cc3)c(C)c2cc1C | -9.06%
CCOC(=O)N1CCN(S(=O)(=O)c2ccc3c(c2)C(C)C(=O)N3)CC1 (centres undefined) | -13%
COc1ccccc1C1CC(=O)Nc2cc3c(cc21)OCCO3 (centres undefined) | 5.01%
CCOc1ccccc1NC(=O)CC1SC(=N)N(c2ccccc2)C1=O (centres undefined) | -1.66%
O=S1(=O)c2ccc(Br)cc2N2CCC[C@H]2CN1Cc1ccccc1 | -13.4%
O=C(CC1Sc2ccccc2NC1=O)NNc1cccc(Cl)c1Cl (centres undefined) | -13.7%
